High-throughput results as filed in PubChem.
Hits are enriched below; roughly 3% of the tested compounds scored in any of these assays.
ClpP mod: qHTS Assay for Activators of ClpP | purified B. subtilis ClpP, FRET peptide cleavage, 20 min | hit rate 1.9% among 340,000 | Potency, µM (series often up to 57.5 µM), for the others: top-dose activity change, negative = active | ATP-dependent Clp protease proteolytic subunit (Bacillus subtilis (strain 168)), P80244; active = well fitted falling curve with a large enough effect; inconclusive = small, poorly fitted or top-dose-only effect; inactive = no such curve, though single readings can be large or run the other way; also: potency is read from the fitted curve at half-maximal effect; the source files actives as falling curves though it sought activators and does not explain the sign; nearly all actives have a fitted effect of over 65% in size
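ClpP 10 microg/mL final, pH 8 Tris/KCl buffer with BSA, glycerol, Tween-20; compound pinned in; FRET-FV substrate; RT 20 min; Ex320/Em430; ΔFRET vs ADEP 5.8 microM, DMSO, no enzyme.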
KCNH2 WT inh: inhibitors of human wildtype KCNH2 potassium channel; Q12809; U2OS, BacMam KCNH2, thallium flux FluxOr; hits give low values; activity change, % at 1.84 µM; hit rate 0.37% among 340,000; AID 720551;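 active = maximum activity change below -70%; inconclusive = maximum activity change between -70% and -50%; inactive = maximum activity change above -50%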; also: % is scaled to controls: 0 for no effect and ±100 for the full control effect
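U2OS cells were transduced with wild-type KCNH2 virus (2.03 x 10^8 / mL) for 4 h at room temperature, then cultured overnight at 37 C. Thallium flux was read with FluxOr dye. Rate constants were normalized to DMSO controls.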
ALOX12 inh: ALOX12 (human) lipoxygenase inhibition; hit rate 1.1% among 580,000; AID 1671190; Potency, µM (highest dose often 108 µM), for inactives: at the top dose activity change, negative = inhibition, actives largely listed as inhibitors; purified 12hLO, xylenol orange hydroperoxide absorbance; P18054; active = well fitted inhibition curve with a large enough effect; inconclusive = small, poorly fitted or top-dose-only effect, or another doubt; inactive = no such curve, though single readings can be large or run the other way; also: potency is read from the fitted curve at half-maximal effect; % is scaled to controls: 0 for no effect and ±100 for the full control effect
Target sequence (P18054 whole entry, looked up): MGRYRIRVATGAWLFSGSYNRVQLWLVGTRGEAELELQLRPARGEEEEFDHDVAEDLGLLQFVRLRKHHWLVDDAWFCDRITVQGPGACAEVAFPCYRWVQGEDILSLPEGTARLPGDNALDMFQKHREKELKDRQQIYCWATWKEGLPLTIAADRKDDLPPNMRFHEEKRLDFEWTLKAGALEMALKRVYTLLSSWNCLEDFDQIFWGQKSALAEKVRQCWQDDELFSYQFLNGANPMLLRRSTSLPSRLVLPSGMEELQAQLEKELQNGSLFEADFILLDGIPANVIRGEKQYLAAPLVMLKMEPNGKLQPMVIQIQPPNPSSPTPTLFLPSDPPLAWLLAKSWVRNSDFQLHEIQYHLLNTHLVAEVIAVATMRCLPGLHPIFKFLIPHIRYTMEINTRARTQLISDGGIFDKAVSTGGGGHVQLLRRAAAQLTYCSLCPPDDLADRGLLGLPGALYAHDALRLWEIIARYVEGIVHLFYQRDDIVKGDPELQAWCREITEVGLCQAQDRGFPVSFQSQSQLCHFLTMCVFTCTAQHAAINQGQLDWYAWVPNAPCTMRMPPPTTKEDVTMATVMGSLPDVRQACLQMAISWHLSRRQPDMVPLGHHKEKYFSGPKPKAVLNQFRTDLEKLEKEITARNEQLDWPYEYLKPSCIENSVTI
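Purified human 12hLO (150 nM final) in 25 mM Hepes, 0.01% Triton X-100, pH 7.0 was preincubated 15 min at room temperature with compound. Then 40 uM arachidonic acid was added, 30 min. Hydroperoxide was read by Fe-XO absorbance ratio 573/405 nm.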
LDHA block: LDHA (human) enzyme inhibition | hit rate 0.15% among 480,000 | purified LDHA, NADH/diaphorase-resazurin fluorescence; hits give low values | AID 1347041 | activity change, % (values are at about 110 or 230 µM) | P00338; in the data active = activity change below about -30%; inconclusive = mostly about -25% to -30%;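 also: plate controls were DMSO wells for no effect and wells without enzyme for full effect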
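Resorufin fluorescence (ex540/em590), read at 0 and 20 min after diaphorase/resazurin addition, reports the NADH left after a 5 min room-temperature reaction of 2 nM human LDH5 with 0.06 mM NADH and 0.2 mM pyruvate.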
KCNH2 3.1 block: KCNH2 3.1 (human) potassium channel inhibition | U2OS KCNH2 3.1, thallium flux FluxOr; hits give low values | activity change, % (tested at about 1.8 µM) | hit rate 0.95% among 340,000;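 active = maximum activity change below -70%; inconclusive = maximum activity change from -70% to -50%; inactive = maximum activity change above -50%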;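 also: thallium influx rate constant from kinetic fluorescence after stimulation buffer; % is scaled to controls: 0 for no effect and ±100 for the full control effect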
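Virally transduced U2OS (3.1 isoform, 4 h infection in dark at RT) → overnight 37 C → FluxOr + Red40 in HBSS/HEPES, 45 min → stimulation buffer, 2 min kinetic read → rate constant vs DMSO controls.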
Chronic BCR inh: blocks chronic active B-cell receptor signaling | hit rate 0.05% among 340,000 | AID 493014 | ABC-DLBCL IkBa-CBG/CBR reporter, luminescence ratio, 4 h | Potency, µM (highest dose often 46.1 µM), for the others: top-dose activity change, negative = inhibition, usual class: inhibitors; active = well fitted inhibition curve with a large enough effect in the signal ratio, with a control signal flat, not every such curve was filed as active; inconclusive = small, poorly fitted or top-dose-only effect, or effect the other way, or a change in a side signal; the % refers to the signal ratio;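 also: potency is read from the fitted curve at half-maximal effect; plate controls were basal doxycycline-induced cells for no effect and cells given 10 µM MG132 for full effect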
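TMD8 ABC-DLBCL cells carrying doxycycline-inducible green luciferase fused to IkappaBalpha plus unfused red luciferase were exposed to compounds (up to 46 uM) for 4 hrs at 37C. Activity came from the overlap-corrected green/red luminescence ratio.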
* = called active by the depositor; ? = inconclusive; . = no result shown; ! = a repeat was not active; [ ] = dose if it differs, or a comment.

SMILES	ClpP mod	KCNH2 WT inh	ALOX12 inh	LDHA block	KCNH2 3.1 block	Chronic BCR inh
COc1cc(N)c(Cl)cc1C(=O)OCC(=O)Nc1cccnc1Cl	28µM*	0	-21%	-2	-2	?
Oc1ccc(CNCc2ccc3c(c2)OCO3)c2cccnc12	.	.	.	.	.	15µM*
CCCCn1c(NC(C)=O)c(C#N)c2nc3ccccc3nc21	28µM*	0	-10%	3	-7	?
CCOc1ccc2c(n1)CCN(C(=O)c1cccc(OC)c1OC)C2	.	.	21%	.	.	.
O=C(O)c1cc(Cl)c(Cl)cc1C(=O)N1CCOCC1	0%	6	17%	-2	1	-1%
CC1=CC(C)(C)N2C(=O)C(=O)c3cc(OC(=O)c4ccco4)cc1c32	.	14	?	12	2	11µM*
COC(=O)[C@H](CC(C)C)N(Cc1cn(CC2CCCCC2)nn1)S(=O)(=O)c1ccc(F)cc1Br	.	.	10µM*	.	.	.
CN(C)CCCNC(=O)C[C@H]1C[C@H](C(=O)N2CCCCC2)[C@@]2(CCc3ccccc3)c3[nH]c4ccc(Cl)cc4c3CCN2C1=O	-4%	-120*	?	-7	-47	?
O=C(/C=C/c1cn(CC(O)CN2CCCCCC2)c2ccccc12)c1cccs1 (stereo not drawn)	-10%	-1	?	-4	-86*	?
CC1CC(C)CN(C(=O)COC(=O)/C=C/c2cccc([N+](=O)[O-])c2)C1 (stereo not drawn)	.	4	0%	-5	-109*	3%
COC(=O)CNC(=O)N1CCCCC1c1nc(CCOc2ccc(F)cc2)no1 (stereo not drawn)	.	.	37%	.	.	.
N#Cc1nc(COc2cccc(Cl)c2)oc1NCc1ccc2c(c1)OCO2	.	.	13µM*	0	.	.
CC(C)=NNC(=O)CN1C(=O)NC2NC(=O)NC21 (stereo not drawn)	28µM*	-6	-17%	-4	-13	-11%
COc1ccc(-c2cc(-c3n[nH]c(=S)n3-c3cccc4ccccc34)[nH]n2)cc1	.	-9	?	-6	-5	-19%
Cc1sc(NC2CC2)nc1-c1ccc(NS(C)(=O)=O)cc1	.	.	?	13	.	.
O=C(c1cccc(F)c1)N1CCC2(CC1)N=C(c1ccc(Cl)cc1)NO2	.	.	-14%	.	.	.
CC(=O)c1c(C)oc2ccc(NS(=O)(=O)c3ccc(O)c(C(=O)O)c3)cc12	-4%	-2	16µM*	-4	10	4%
O=C(N/N=C/c1ccc2c(c1)OCO2)c1ccn(Cc2ccc(Cl)cc2)n1	28µM*	-1	-2%	-12	-24	?
O=C(CSc1nnc(COc2ccccc2)o1)c1ccccc1	2%	5	1%	-4	-99*	23%
CCOC(=O)CNC(=O)c1cc(-c2ccc(C)s2)nc2ccccc12	.	.	?	12	.	.
Cn1cccc1/C=N/N1CCN(Cc2cccc3ccccc23)CC1	-10%	-1	18µM*	4	-17	2%
Cc1ccc2cc(CCl)c(Cl)nc2c1	.	-7	-9%	-1	12	-1%
CN(Cc1ccco1)c1ncnc2ccc(-c3ccccc3Cl)cc12	.	.	28µM*!	-5	.	11%
CCS(=O)(=O)N1CCN(c2ccc(C(=O)NC3C4CC5CC(C4)CC3C5)cc2[N+](=O)[O-])CC1 (stereo not drawn)	25µM*	-1	-4%	10	-3	-2%
COCCNC(=O)N1CCCC(c2noc(COC)n2)C1 (stereo not drawn)	.	.	39%	.	.	.
SMILES	ClpP mod	KCNH2 WT inh	ALOX12 inh	LDHA block	KCNH2 3.1 block	Chronic BCR inh
COc1ccc(CC(=O)Nc2cccc(-c3nnc(-c4ccco4)o3)c2)cc1	2%	4	-2%	-2	-4	7%
CCOC(=O)C1=C(Cc2ccc(C)cc2)C(=O)c2ccccc2C1=O	.	.	11µM*	.	.	?
O=C(CN1C(=O)/C(=C\c2cccc(F)c2)Oc2ccccc21)N1CCN(c2ccccn2)CC1	-74%	4	-1%	-1	12	3%
CC1(C)CC(=O)C2=C(C1)NC(Nc1nc3ccccc3o1)=NC2c1cccc(Cl)c1 (stereo not drawn)	.	.	32%	-30*	.	.
COc1ccc(S(=O)(=O)N2CCN(CCNC(=O)COc3ccc(C(C)C)cc3)CC2)cc1	.	.	35µM*	13	.	.
FC(F)(F)c1ccccc1N/N=C1/CCCc2ccccc21	.	.	?	-3	.	.
COc1cccc(C(=O)N2CCC(c3nn(-c4ccc(Cl)cc4)c(=O)[nH]3)CC2)c1	.	.	35µM*	.	.	.
CC(=O)c1cc(C(=O)N2C[C@@H](C(=O)O)[C@H](c3ccccc3)C2)c(=O)[nH]c1C	.	.	-2%	.	.	.
COc1ccnc(NCc2cccc(C(F)(F)F)c2)c1C#N	?	17	10%[57.4 µM]	-9	4	4%
Cc1ccc2c(c1)cc(CN(Cc1ccc3c(c1)OCO3)C(=O)c1cnccn1)c1nnnn12	0%	0	2%	-5	-96*	1%
COc1ccc(CNC(=S)Nc2ccccc2Cl)cc1	-3%	4	?	-10	5	0%
CSc1ccc(C(=O)C2CCCN(Cc3cccc4nccnc34)C2)cc1 (stereo not drawn)	.	?	-14%	-7	-108*	4%
O=C(C1=C[C@@H](c2ccc(C(F)(F)F)cc2)C[C@@H](OCCCCO)O1)N1CCN(Cc2ccccc2)CC1	0%	1	-19%	1	-123*	?
COc1cccc(C(=O)/C(=C/c2ccco2)c2nc3ccccc3o2)c1	.	.	40µM*	-8	.	.
C/C=C(\C)C(=O)OC1Cc2cc3ccc(=O)oc3cc2OC1(C)C (stereo not drawn)	.	.	-33%	-3	.	.
O=C(Cc1cccs1)Nc1cccc(-c2nnc(-c3ccco3)o2)c1	.	4	1%	-13	12	24%
NC(=O)[C@@H](Cc1ccccc1)NC(=O)C1=C[C@@H](NC(=O)c2ccco2)[C@@H](O)[C@H](O)C1	.	.	10%[176 µM]	.	.	.
COc1ccc(/C=C/CN2CCN(Cc3cccc(OC)c3)C(CCO)C2)cc1 (stereo not drawn)	0%	-1	0%	-1	-17	?
Cc1cc2nc3n(c(=O)c2n1CC(=O)NC(C)c1ccccc1)CCCCC3 (stereo not drawn)	.	.	7%	.	.	.
CC(C)NS(=O)(=O)c1ccc(C(=O)NCc2ccc(-c3nc4ccccc4s3)o2)cc1	.	.	25µM*	15	.	.
